A selection: hits, their analogues and other compounds. The true share with any hit is near 21%.
CHX counter – affects cycloheximide protein synthesis inhibition readout, counter-screen. 300,000 tested, 12% active. cell reporter, cycloheximide protein synthesis inhibition counterscreen. max response, %; in the data active = max response mostly above about 13%, no sharp cut-off; inactive = mostly below about 14%; note: read at 38.3 µM for the half of the compounds with a filed dose; 0% is about no effect
Shiga toxin inh – Shiga toxin inhibition. Vero cells, Shiga toxin protein synthesis inhibition reporter. AID 2315. inhibition, % at 38.7 µM. 290,000 tested, 9.2% active; in the data active = inhibition mostly above about 28%, no sharp cut-off; inactive = mostly below about 43%; note: 0% is about no effect
Pf growth 96h – P. falciparum growth inhibition at 96 hours; P. falciparum luciferase reporter growth, 96 h; Potency, µM (top dose mostly 28.7 µM), for inactives: at the highest dose activity change, negative = inhibition, most hits filed as inhibitors; 320,000 tested, 6.9% active; AID 504834; note: potency is the fitted concentration of half-maximal effect; % is set by controls: 0 for no effect and ±100 for the full control effect
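Delayed-death screen, second-generation endpoint: infected erythrocytes, 2% hematocrit, 0.05% parasitemia final; 96 hours at 37 C, 5% CO2; luciferase detection reagent; luminescence decrease equals reduced growth.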
Pf growth 48h – inhibits P. falciparum growth in the first generation, 48 h | P. falciparum luciferase growth in erythrocytes, 48 h | Potency, µM (top dose mostly 28.7 µM), without a hit: at the top dose activity change, negative = inhibition, hits mostly inhibitors | 310,000 tested, 5.9% active | AID 504832; note: potency is the fitted concentration of half-maximal effect; % is set by controls: 0 for no effect and ±100 for the full control effect
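Compounds are pin-transferred into medium, infected erythrocytes (2% hematocrit, 0.1% parasitemia final) are added, and plates sit one parasite generation at 37 C in 5% CO2. Detection reagent is then added and luminescence measured.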
HCV inhibitor – HCV inhibition. Huh7.5.1 HCVcc-Cre infection, luciferase reporter, 44 h. Potency, µM (highest dose often 41.8 µM), for inactives: top-dose activity change, negative = inhibition, usual class: inhibitors. 340,000 tested, 3.4% active. AID 651820; note: potency is the fitted concentration of half-maximal effect; % is set by controls: 0 for no effect and ±100 for the full control effect
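Compounds are dispensed onto cells plated 4 h earlier at 1,000 per well, with HCVcc-Cre virus (about 0.5 moi) added next. Following 44 h of culture, luminescent signal is measured for 15 sec after 15 min with substrate at room temperature.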
HCMV antiviral – inhibitors of human cytomegalovirus. HFF cells, HCMV-luciferase reporter, 72 h; stronger effect = lower value. activity change, negative = inhibition, % at 57.5 µM. 410,000 tested, 4.5% active; in the data active = activity change below about -60%; inconclusive = no clear call, values can overlap the other calls; inactive = above about -39%; note: % is set by controls: 0 for no effect and ±100 for the full control effect
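After 16 h attachment at 37C, HFF cells received test compound and HCMV-luciferase (1 PFU/cell); reporter luminescence read 72 h later, data normalized against buffer-only and known inhibitor Salinomycin.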
An asterisk follows results filed as active; u = inconclusive; x = no result given. Unless noted, calls come from the whole dose curve; as a rule, active = well fitted inhibition curve with a large enough effect; inconclusive = small, poorly fitted or top-dose-only effect, or another doubt; inactive = no such curve, though single readings can be large or run the other way.

SMILES | CHX counter | Shiga toxin inh | Pf growth 96h | Pf growth 48h | HCV inhibitor | HCMV antiviral
COc1cccc(NC(=O)c2oc3ccc(S(=O)(=O)N4CCC5(CC4)OCCO5)cc3c2C)c1 | x | x | x | x | x | -7
COc1ccc(CSc2nnc(Cc3sc(-c4ccccc4)nc3-c3ccccc3)o2)cc1 | -1 | 27 | 2.1µM* | 12µM* | -6% | -21
COc1ccc(CC(=O)Oc2ccc(C#N)cc2)cc1 | -2 | -8 | u | 0% | 9% | 38
CC(=O)c1ccc(NS(=O)(=O)c2ccc(C)cc2)cc1 | 9 | 1 | 34% | x | 28% | 26
COc1ccc2oc(C(=O)OCC(=O)N(Cc3ccccc3)C(C)(C)C)c(C)c2c1 | -2 | -1 | u | u | u | 8
O=C(NC1CCCCCC1)c1ccc([N+](=O)[O-])s1 | x | x | 9.3µM* | u | u | u
COc1ccc(/C=C/C(=O)Nc2cccc(S(=O)(=O)NC3=NCCCCC3)c2)c(OC)c1 | x | x | u | u | u | -33
O=C(c1ccc(S(=O)(=O)N2CCOCC2)cc1)N1CCCc2ccccc21 | 22* | 15 | u | 1% | 2% | 28
CCCc1cc2c(cc1NC(=O)c1ccc(Br)cc1)OCO2 | -1 | -3 | 29% | 10% | 17% | -16
Cc1ccc(Nc2nc(-c3ccccc3)c(CC(=O)O)s2)cc1 | 47* | 82* | u | 67% | 17% | -11
C=CCn1c(SCC(=O)NCc2ccc3c(c2)OCO3)nc2scc(-c3ccccc3)c2c1=O | -2 | -5 | u | u | u | 89
CCOc1ccc(NC(=O)CSc2nc(-c3ccccc3)c3cc(OCC)ccc3n2)cc1 | x | x | x | x | x | -27
COc1ccc(C(=O)OCc2ccccc2C#N)cc1S(=O)(=O)N1CCOCC1 | x | x | x | x | x | 30
Cc1ccn2c(=O)nc(SCC(=O)NC3CCCC3)nc2c1 | x | x | 4% | -30% | -6% | -27
CS(=O)(=O)c1ccc(Cl)c(NC(=O)CNC(=O)c2ccc3c(c2)OCO3)c1 | x | x | x | x | 7% | -61*
COc1ccc(NC(=O)C(c2ccccc2)N2CCN(c3ccccn3)CC2)cc1Cl (stereo not given) | 9 | -2 | u | u | 1% | -23
COc1cc(C2c3cc4c(cc3OC(NNC(N)=O)C2C)OCO4)cc(OC)c1OC (stereo not given) | x | x | x | x | u | -86*
Cc1cccc(C(=O)Oc2ccccc2/C=N/NC(=O)c2ccc(NC(=O)C(C)(C)C)cc2)c1 | 2 | -8 | u | u | -23% | 67
O=C(NCCNC(=O)c1cc(OCC(F)(F)F)ccc1OCC(F)(F)F)Nc1ccc(Cl)cc1 | 28* | 39 | 116% | 17% | 8% | 18
COc1ccc(-c2noc(C(C)NC(=O)c3ccco3)n2)cc1OC (stereo not given) | -1 | -5 | 15% | 10% | -10% | -6
Cc1ccccc1-n1c(SCC(=O)c2c(N)n(C3CC3)c(=O)[nH]c2=O)nnc1N1CCOCC1 | x | x | 13µM* | u | 4% | -30
C/C(CC(=O)Nc1cccc2c1CCCC2)=N\NC(=O)COc1ccccc1 | 1 | -1 | 2.1µM* | 12% | 31% | 3
O=S1(=O)NC(=NCCc2ccccn2)c2ccccc21 | -4 | -6 | 5% | 4% | 13% | -7
COc1ccc(C(CNC(=O)c2cc(C)on2)N(C)C)cc1 (stereo not given) | -3 | 12 | 2% | 10% | 19% | -29
Oc1ccc(Br)cc1/C=N/n1c(-c2ccccc2)n[nH]c1=S | -1 | -3 | -1% | 3% | -8% | -8
SMILES | CHX counter | Shiga toxin inh | Pf growth 96h | Pf growth 48h | HCV inhibitor | HCMV antiviral
N=c1n(CCCOc2ccc(Br)cc2)c2ccccc2n1CC(N)=O | -3 | -7 | 9.3µM* | 13µM* | u | 1
O=C(CCS(=O)(=O)c1nc(-c2ccc3c(c2)OCO3)cc(C(F)(F)F)n1)Nc1ccccc1C(F)(F)F | x | x | x | x | x | 5
COc1ccc(S(=O)(=O)N2CCN(C(=O)COc3ccccc3)CC2)cc1 | 1 | -6 | 7.4µM* | -12% | 12% | -37
COc1ccc(C=CC(=O)c2ccc(OC)c(OC)c2)cc1O | x | x | x | x | x | 47
Cc1onc(-c2c(F)cccc2Cl)c1C(=O)OCC(=O)NCc1ccco1 | 1 | -3 | x | u | -8% | -26
O=C(N/N=C/c1ccc([N+](=O)[O-])s1)c1ccncc1 | 9 | 5 | 1.5µM* | 4.7µM* | u | x
